From PubChem BioAssay (Tox21)
Values without a mark were called inactive. Where a call stands in place of a potency, no number is given. The source made the active and inactive calls. Calls come from the whole dose curve.

Target: Gonadotropin-releasing hormone receptor (Homo sapiens) (UniProt P30968)
Assay: Human gonadotropin-releasing hormone receptor (GnRHR) small molecule agonists, calcium flux assay in GnRHR-HEK293 cells (AID 1920063); note: nearly all actives have a fitted effect of over 35% in size
Details: calcium flux fluorescence, agonist mode; series mostly up to 57.6 µM
Description: National Center for Advancing Translational Sciences [NCATS]
Division of Preclinical Innovation [DPI]
U.S. Environmental Protection Agency [EPA]
National Institutes of Environmental Health Sciences [NIEHS]
National Toxicology Program [NTP]
U.S. Food and Drug Administration [FDA]
Gonadotropin-releasing hormone receptor (GnRHR) is a G-protein-coupled receptor (GPCR) and acts (through phospholipase C) to increase intracellular inositol trisphosphate and then release intracellular calcium stores. Cell-based GnRHR-Hek293 calcium influx assay is using HEK293 cells that have been genetically engineered to express the human GnRHR, which activity can be measured by calcium signaling. A compound/drug can activate (agonist) GnRHR that can be monitored by levels of intracellular calcium.
GnRHR-HEK293 cells developed by Codex Corp contain human GnRHR reporter gene, which was stably integrated into HEK 293 cells. The compound activation can be detected by fluorescence intensity via calcium flux assay. This cell line has been used to screen the Tox21 10K compound library to identify GnRHR agonists.
GnRHR-Hek293 cells were dispensed at 1500cells/4uL/well in 1536-well black wall/clear bottom plates using a multidrop dispenser. After the assay plates were incubated at a 37 C/5% CO2 incubator for 18 hours, 4 uL of Calcium Dye Solution was added to each well. The plates were incubated at 37 C for 1 hour. For agonist mode, 23 nL of compounds dissolved in DMSO, positive controls or DMSO only was transferred to the assay plate by a pin tool station. The fluorescence intensity in the plates was measured using FDSS 7000EX kinetic plate reader with a filter set of Ex/Em=480/540 for 3 min at 1 sec intervals. Each test compound was measured at 15 concentrations and in triplicates.

Chain of Gonadotropin-releasing hormone receptor (Homo sapiens) (P30968 whole entry, looked up): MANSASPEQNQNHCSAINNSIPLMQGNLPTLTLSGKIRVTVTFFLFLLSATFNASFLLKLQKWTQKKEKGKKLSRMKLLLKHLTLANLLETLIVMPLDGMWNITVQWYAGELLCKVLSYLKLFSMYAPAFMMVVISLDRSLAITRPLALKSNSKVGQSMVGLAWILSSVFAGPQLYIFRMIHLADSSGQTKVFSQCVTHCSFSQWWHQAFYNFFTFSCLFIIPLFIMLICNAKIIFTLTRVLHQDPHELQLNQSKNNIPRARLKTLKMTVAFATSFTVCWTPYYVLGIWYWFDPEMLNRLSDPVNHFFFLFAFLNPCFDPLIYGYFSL

| Compound | Potency | activity change |
| --- | --- | --- |
| CCC(C)CCCC(C)(C)O (stereo not given) | inactive | – |
| Cc1ccnc2ccccc12 | inactive | – |
| CN(C)Cc1ccccc1 | inactive | – |
| CC(=O)c1c(C)cc(C(C)(C)C)cc1C | inactive | – |
| CCCCCN(CCCCC)C(=O)C(CCC(=O)O)NC(=O)c1ccc(Cl)c(Cl)c1 (stereo not given) | inactive | – |
| CCCC(=O)C(CC)Sc1ccoc1C (stereo not given) | inactive | – |
| CN=C(NC#N)Nc1ccc(C2=NNC(=O)CC2C)cc1 (stereo not given) | inactive | – |
| Cc1cc(C)c(NC(=O)CN(CC(=O)O)CC(=O)O)c(C)c1Br | inactive | – |
| OCC(CO)n1cnc(-c2ccc(F)cc2)c1-c1ccnc(Oc2ccccc2)n1 | inactive | – |
| CN(C)CCc1c[nH]c2ccc(C[C@H]3COC(=O)N3)cc12 | inactive | – |
| CC(C)COC(=O)COc1cc(Cl)c(Cl)cc1Cl | inactive | – |
| N[C@H]1CN(c2c(F)cc3c(=O)c(C(=O)O)cn(C4C[C@H]4F)c3c2Cl)CC12CC2 (stereo not given in full) | inactive | – |
| Cc1cccc([N+](=O)[O-])c1C(=O)O | inactive | – |
| CCCCCc1ccco1 | inactive | – |
| CN1CCN(CC(=O)N2c3ccccc3C(=O)Nc3cccnc32)CC1 | – | -0.376% [at 5.22 µM, active compounds read high] |
| Cc1ccc(OC(=O)c2ccccc2O)cc1 | inactive | – |
| COc1ccc(C)cc1[N+](=O)[O-] | inactive | – |
| CCOc1cccc(N)c1 | inactive | – |
| CN(C)CCCOC1(Cc2ccccc2)CCCCCC1 | inactive | – |
| CCC=O | inactive | – |

| Compound | Potency | activity change |
| --- | --- | --- |
| BrC(Br)C(Br)Br | inactive | – |
| COc1ccccc1OCC(O)CN1CCN(CC(=O)Nc2c(C)cccc2C)CC1 (stereo not given) | inactive | – |
| CNS(=O)(=O)CCc1ccc2[nH]cc(C3CCN(C)CC3)c2c1 | inactive | – |
| CC(=O)Nc1ccccc1C | inactive | – |
| OCC(O)c1ccccc1 (stereo not given) | inactive | – |
| C/C=C/C(=O)OCC(C)C | inactive | – |
| CN1CCN(C2Cc3ccccc3Sc3ccc(Cl)cc32)CC1 (stereo not given) | inactive | – |
| CC(=O)c1ccc(Cl)c(Cl)c1Cl | inactive | – |
| CCN(CC)CCOC(=O)C1(c2ccccc2)CCCC1 | inactive | – |
| C[C@H]1C[C@H]2[C@@H]3CCC4=CC(=O)C=C[C@]4(C)[C@H]3C(=O)C[C@]2(C)[C@@]1(O)C(=O)CO | inactive | – |
| CCOC(=O)[C@H](CCc1ccccc1)N[C@@H](C)C(=O)N1Cc2cc(OC)c(OC)cc2C[C@H]1C(=O)O | inactive | – |
| CCCCCCCCCCCCSC | inactive | – |
| C=CC(OCC)OCC | inactive | – |
| CCCCCCCCCC(=O)OCC | inactive | – |
| CN(C)CC/C=C1/c2ccccc2COc2ccc(CC(=O)O)cc21 | inactive | – |
| O=P(O)(O)C(O)(Cc1cccnc1)P(=O)(O)O | inactive | – |
| CCCC(C)C | inactive | – |
| CCOC(=O)CC1(C)OCC(C)O1 (stereo not given) | inactive | – |
| CN(CCOc1ccc(NS(C)(=O)=O)cc1)CCc1ccc(NS(C)(=O)=O)cc1 | inactive | – |
| O=C1c2ccccc2C(=O)C1(O)O | inactive | – |
